BoNT-A LC inh2: blocks Botulinum neurotoxin A light chain protease; multiplex microsphere protease substrate cleavage, flow cytometry; inhibition, % at 10 µM; actives 0.17% (n = 360,000); also: plate controls were buffer without enzyme for full effect and enzyme alone for no effect
Anthrax LF prot: anthrax lethal factor protease inhibition; P15917; multiplex microsphere protease cleavage assay, LF; inhibition, % at 10 µM; actives 0.12% (n = 360,000); AID 588501; also: plate controls were buffer without enzyme for full effect and enzyme alone for no effect
Target sequence (P15917 whole entry, looked up): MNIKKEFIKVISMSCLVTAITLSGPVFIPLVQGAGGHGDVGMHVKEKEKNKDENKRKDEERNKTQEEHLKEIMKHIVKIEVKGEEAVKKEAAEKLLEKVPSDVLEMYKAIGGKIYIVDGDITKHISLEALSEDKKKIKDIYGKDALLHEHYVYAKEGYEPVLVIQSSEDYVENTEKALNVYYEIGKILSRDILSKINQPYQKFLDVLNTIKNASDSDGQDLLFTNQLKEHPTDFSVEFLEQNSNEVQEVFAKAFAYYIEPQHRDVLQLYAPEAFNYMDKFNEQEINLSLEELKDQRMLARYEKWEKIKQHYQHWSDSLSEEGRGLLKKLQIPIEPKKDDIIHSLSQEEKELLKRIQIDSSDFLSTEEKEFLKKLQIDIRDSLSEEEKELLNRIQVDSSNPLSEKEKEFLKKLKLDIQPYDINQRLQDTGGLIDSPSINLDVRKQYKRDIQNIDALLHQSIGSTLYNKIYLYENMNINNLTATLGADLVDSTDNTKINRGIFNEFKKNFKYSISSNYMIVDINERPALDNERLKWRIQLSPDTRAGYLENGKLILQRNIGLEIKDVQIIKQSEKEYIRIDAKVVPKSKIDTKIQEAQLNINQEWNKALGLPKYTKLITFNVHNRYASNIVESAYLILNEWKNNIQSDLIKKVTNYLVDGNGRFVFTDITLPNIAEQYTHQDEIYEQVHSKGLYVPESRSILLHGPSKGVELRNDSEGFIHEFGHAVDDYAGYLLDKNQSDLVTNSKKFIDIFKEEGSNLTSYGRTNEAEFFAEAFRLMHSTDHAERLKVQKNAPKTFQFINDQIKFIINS
Autofluor counter: counter-screen for toxin protease inhibitors: compound fluorescence | compound autofluorescence counterscreen, microsphere flow cytometry; stronger effect = higher value | fluorescence intensity (no concentration beside the values) | actives 3.1% (n = 360,000); in the data active = fluorescence intensity above about 16000; inconclusive = no clear call, values can overlap the other calls
BoNT F protease: BoNT F light chain protease inhibition; inhibition, % at 10 µM; actives 0.22% (n = 360,000); Multiplex microsphere protease cleavage assay, flow cytometry; in the data active = inhibition above about 35%, passing the limit was not always enough; inconclusive = no clear call, values can overlap the other calls; also: plate controls were buffer without enzyme for full effect and enzyme alone for no effect
* = called active by the depositor; ? = inconclusive. Sampled rows, rich in hits. Any-hit rate of the full collection: about 3.5%. Rule as the data show it, unless noted: active = inhibition above about 30%; inconclusive = no clear call, values can overlap the other calls; inactive = below that.

SMILES	BoNT-A LC inh2	Anthrax LF prot	Autofluor counter	BoNT F protease
COc1ccccc1NC(=O)Cc1csc(NC(=S)Nc2ccc(C)cc2)n1	-0.6	-1.5	16561*	-1.6
Cc1ccc(NC(=O)CSc2nnc(-c3cnccn3)n2-c2ccccc2)cc1	?	1.4	16733*	-5.6
CCCOc1ccc(-c2nnn(CC(=O)OCC)n2)cc1	-1.2	-5.6	22991*	-0.9
CCCN=C(N)/C(C(=O)OCC)=C(\O)c1ccc(OC)cc1	3.9	-11.9	21368*	1.7
O=C(Nc1ccc(C(F)(F)F)cc1Cl)c1ccc(Cn2cc(Br)cn2)o1	-1.0	1.5	11651	-20.9
CCOc1ccc(-c2nnn(CC(=O)NCc3ccco3)n2)cc1	?	-1.7	19976*	-1.8
c1cc(-c2cc3nc(NC4CCCCC4)ccn3n2)ccc1OCCN1CCOCC1	0.7	-4.1	4049	-2.8
O=C(Nn1c(O)c(C=C2N=c3ccccc3=N2)sc1=S)c1ccccc1	108.1*	77.5*	7668	65.3*
O=C(Nc1cccnc1)c1cc(-c2cccnc2)nc2ccc(Br)cc12	3.5	1.7	21271*	2.1
COCCn1c(N)c(C(=O)OCc2ccccc2)c2nc3ccccc3nc21	-0.8	2.5	20725*	-1.9
Cc1[nH]nc2c1C(c1ccco1)C(C#N)=C(N)O2 (configuration not stated)	0.2	1.0	1949	-5.5
C(=C\c1ccccc1)/CSc1nnc(-c2ccccc2)n1Cc1ccco1	0.7	-2.4	23193*	0.6
COc1ccc(CNS(=O)(=O)c2ccc(OC)cc2)cc1	-1.2	-2.6	2583	-18.1
C(=C\c1ccccc1)/CSc1nnc(-c2ccncc2)n1Cc1ccco1	0.4	-0.7	2992	-2.6
CCOC(=O)c1ccccc1NC(=O)c1ccc(Cl)c(S(=O)(=O)N2CCOCC2)c1	?	-8.8	21650*	0.7
C=CCn1c(SCC(=O)Nc2ccc(C(=O)OCC)cc2)nnc1-c1cccs1	-1.0	1.9	3726	5.8
CC1Oc2ccccc2N(CC(=O)N2CCc3ccccc32)C1=O (configuration not stated)	0.9	-3.9	23145*	0.1
C=CCSc1ncccc1C(=O)NCCc1ccccc1	-2.1	-7.5	3101	-10.3
CCCCNC(=S)N/N=C/c1ccc(C)s1	?	-3.2	24604*	-11.6
Cc1ccnc(N2CCCC(C(=O)Nc3nnc(C)s3)C2)n1 (configuration not stated)	0.0	-3.4	10963	-3.3
CCCn1nnc(NCc2ccc(OCc3cccs3)c(OC)c2)n1	-0.8	-2.3	17112*	-2.3
COc1ccc(-c2cn3cccnc3n2)cc1NC(=O)CC(C)C	0.5	-1.8	7719	-0.2
CN(C)S(=O)(=O)Nc1ccc(C(=O)O)cc1	2.3	-1.2	21783*	2.9
C=CCn1c(Cc2ccc(OCC)cc2)nnc1SCC(N)=O	0.5	-2.2	9473	2.7
CS(=O)(=O)Cc1ccc(C(=O)NC2CCSc3ccccc32)cc1 (configuration not stated)	-2.3	5.0	3411	14.8
SMILES	BoNT-A LC inh2	Anthrax LF prot	Autofluor counter	BoNT F protease
O=C(c1ccco1)n1nc(-c2ccco2)nc1SCc1ccccc1	2.6	2.0	21774*	4.6
Cc1c(OCc2nn[nH]n2)ccc2c3c(c(=O)oc12)CCCC3	1.6	-0.7	22827*	1.1
CC(=O)c1ccc(-n2c(CCC(=O)O)ccc2-c2cccs2)cc1	1.4	0.3	9453	-1.2
Cc1onc(-c2c(Cl)cccc2Cl)c1C(=O)NCc1ccccn1	-1.0	-1.3	10814	-6.1
O=C(c1cc(-c2cccs2)on1)N1CCOCC1	-2.4	-0.5	21693*	-6.1
O=C(Nn1c(O)c(C=C2N=c3ccccc3=N2)sc1=S)c1cccc(Cl)c1	54.7*	55.7*	5573	55.0*
COC(=O)c1cc(OC)c(OC)cc1NC(=O)CN1CCCCC1	0.5	-4.1	22761*	-3.7
COC(=O)c1ccc(NC(=O)CSCc2ccccc2)cc1	0.7	1.1	2728	-3.1
C=CCC(NC(C)c1ccccc1)c1ccco1 (configuration not stated)	-0.1	0.6	16630*	-3.0
CCOC1=C2[C@H](c3ccccc3)N(S(=O)(=O)c3ccccc3)C[C@H]2n2c(=O)n(-c3ccccc3)c(=O)n2C1	0.1	-5.4	6011	-7.4
O=C1c2ccccc2C(c2nnnn2Cc2ccccc2)N1Cc1cccs1 (configuration not stated)	-0.4	4.3	4146	2.6
Cc1ccc(/C=N/NC(=S)NCCc2ccccc2)s1	-1.3	-2.6	4496	-5.9
Cc1cc(C)nc(N2CCCC(C(=O)Nc3nnc(C)s3)C2)n1 (configuration not stated)	0.2	-2.1	7621	9.2
O=C(Nc1cccnc1)c1ccc2c(c1)C(=O)N(Cc1cccnc1)C2=O	-0.5	-0.7	23004*	-2.1
O=C(CSc1nnc(-c2cccnc2)n1Cc1ccco1)Nc1nc(-c2ccc(F)cc2)cs1	0.3	-2.4	20486*	-0.4
CCOc1cc(C(=O)NCc2ccccc2)ccc1OCC(=O)N1CCCCC1	-0.4	1.3	2769	-4.7
C=CCn1c(SCC(=O)C(C)(C)C)nnc1-c1cccs1	-0.2	-0.5	23404*	0.4
O/N=C1\CCCc2oc3c(c21)CCCC3	0.9	-1.2	19892*	2.4
CCOc1ccccc1C(=O)N(CN1CCCC1=O)c1cccc(Cl)c1	?	-5.1	21571*	1.4
CCOc1ccc(C2C(C(N)=O)=C(C)Nc3ncnn32)cc1OC (configuration not stated)	-3.0	3.1	3082	8.5
Cc1ccc(-n2c(CCC(=O)O)ccc2-c2cccs2)cc1	-1.5	3.6	23564*	-2.2
COc1ccc(CCNC(=O)C(=O)NCc2ccc(C(C)C)cc2)cc1OC	?	-2.7	24221*	-4.8
C=CCNC(=S)NNC(=O)c1ccco1	-0.5	-5.4	4304	-1.5
CC1(C)C(c2cccs2)=[N+]([O-])C2(CCCCC/C2=N\O)N1O (configuration not stated)	-1.6	-1.1	24784*	-4.2
O=C1CCCCC(=O)N(c2ccccc2)c2ccccc21	0.9	1.2	16379*	0.7
Cc1ccccc1CN1CCN(CC(=O)NC(C)c2ccccc2)CC1 (configuration not stated)	-5.6	-1.8	4331	-28.3
O=[N+]([O-])c1ccc(Sc2cccc3cccnc23)c([N+](=O)[O-])c1	?	-2.2	20643*	6.1
COC(=O)c1ccc(NC(=O)CSc2nnc(-c3ccccc3)n2C)cc1	-0.5	0.7	4571	3.4
O=C(CSc1nnc(-c2cnccn2)n1Cc1ccco1)c1ccc(Cl)cc1	0.1	-9.6	9952	-0.9
